# Results from PubChem BioAssay AID1159580 (chemical genetic matrix, 2015).
# Screen size: about 5,500 compounds; about 2,000 (36%) were called active. Another 18% or so got no clear call; they are omitted. The list shows a part of the results. Unmarked numbers belong to inactive results. Rule as the data show it: active = normalized growth mostly below about 0.91 (no sharp cut-off); inconclusive = no clear call, values can overlap the other calls; inactive = mostly above about 0.92.
# Test: chemical genetic growth profiling, strain panel (AID 1159580);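 also: tested at 20 µM; growth read once vehicle control cultures reached saturation at 30 °C; 1 = growth at the plate median or of vehicle wells; lower values mean less growth of the strain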
# Details: S. cerevisiae deletion strains, growth OD
smiles,measurement,setting,value
Nc1ccn([C@@H]2O[C@H](CO)[C@@H](O)C2O)c(=O)n1 (some centres not stated),normalized growth,"locus YAL013W, strain DEP1, hits give low values",0.982
same,normalized growth,"locus YAL040C, strain CLN3, hits give low values",1.03
same,normalized growth,"locus YDR363W, strain ESC2, hits give low values",0.981
same,normalized growth,"locus YER002W, strain NOP16, hits give low values",1
same,normalized growth,"locus YNL128W, strain TEP1, hits give low values",0.967
same,normalized growth,"locus YNL175C, strain NOP13, hits give low values",0.987
same,normalized growth,"locus YNL197C, strain WHI3, hits give low values",0.976
same,normalized growth,"locus YNL224C, strain SQS1, hits give low values",0.983
same,normalized growth,"locus YNL322C, strain KRE1, hits give low values",1
same,normalized growth,"locus YOR083W, strain WHI5 (second series), hits give low values",1.05
same,normalized growth,"locus YPL055C, strain LGE1, hits give low values",0.99
same,normalized growth,"locus YPL241C, strain CIN2, hits give low values",0.996
CN(CCC(N)CC(=O)N[C@H]1C=CC(n2ccc(N)nc2=O)O[C@@H]1C(=O)O)C(=N)N (some centres not stated),normalized growth,"locus YAL021C, strain ccr4, hits give low values",0.406 (active)
same,normalized growth,"locus YAL026C, strain drs2, hits give low values",0.953
same,normalized growth,"locus YAL030W, strain snc1, hits give low values",0.93
same,normalized growth,"locus YBL061C, strain skt5, hits give low values",0.938
same,normalized growth,"locus YBR009C, strain hhf1, hits give low values",0.895 (active)
same,normalized growth,"locus YBR023C, strain chs3, hits give low values",0.944
same,normalized growth,"locus YBR171W, strain sec66, hits give low values",0.963
same,normalized growth,"locus YBR231C, strain swc5, hits give low values",0.976
same,normalized growth,"locus YBR279W, strain paf1, hits give low values",0.916 (active)
same,normalized growth,"locus YCL011C, strain gbp2, hits give low values",0.935
same,normalized growth,"locus YCL016C, strain dcc1, hits give low values",0.947
same,normalized growth,"locus YCL061C, strain MRC1, hits give low values",0.899 (active)
same,normalized growth,"locus YCL069W, strain vba3, hits give low values",0.942
same,normalized growth,"locus YCR088W, strain abp1, hits give low values",0.962
same,normalized growth,"locus YDL005C, strain med2, hits give low values",0.111 (active)
same,normalized growth,"locus YDL040C, strain nat1, hits give low values",0.983
same,normalized growth,"locus YDR001C, strain nth1, hits give low values",0.965
same,normalized growth,"locus YDR069C, strain doa4, hits give low values",0.494 (active)
same,normalized growth,"locus YDR137W, strain rgp1, hits give low values",0.852
same,normalized growth,"locus YDR159W, strain sac3, hits give low values",0.659 (active)
same,normalized growth,"locus YDR195W, strain ref2",0.603 (active)
same,normalized growth,"locus YDR297W, strain sur2, hits give low values",0.941
same,normalized growth,"locus YDR334W, strain swr1, hits give low values",0.917
same,normalized growth,"locus YDR335W, strain msn5, hits give low values",0.626 (active)
same,normalized growth,"locus YDR392W, strain spt3, hits give low values",0.262 (active)
same,normalized growth,"locus YEL003W, strain gim4, hits give low values",0.919
same,normalized growth,"locus YEL037C, strain rad23, hits give low values",0.963
same,normalized growth,"locus YEL061C, strain CIN8 (second series), hits give low values",0.952
same,normalized growth,"locus YER015W, strain faa2, hits give low values",0.917 (active)
same,normalized growth,"locus YER016W, strain bim1, hits give low values",0.976
same,normalized growth,"locus YER111C, strain swi4, hits give low values",0.793 (active)
same,normalized growth,"locus YER155C, strain BEM2 (second series), hits give low values",0.826 (active)
same,normalized growth,"locus YFR010W, strain ubp6, hits give low values",0.725 (active)
same,normalized growth,"locus YGL167C, strain pmr1, hits give low values",0.998
same,normalized growth,"locus YGL173C, strain kem1, hits give low values",0.124 (active)
same,normalized growth,"locus YGL227W, strain vid30, hits give low values",0.98
same,normalized growth,"locus YGL240W, strain doc1, hits give low values",0.31 (active)
same,normalized growth,"locus YGL253W, strain hxk2, hits give low values",0.942
same,normalized growth,"locus YHR013C, strain ard1, hits give low values",0.929
same,normalized growth,"locus YHR027C, strain rpn1, hits give low values",0.814 (active)
same,normalized growth,"locus YHR030C, strain SLT2, hits give low values",0.9
same,normalized growth,"locus YHR079C, strain IRE1, hits give low values",0.924
same,normalized growth,"locus YHR142W, strain chs7, hits give low values",0.846 (active)
same,normalized growth,"locus YJL092W, strain hpr5, hits give low values",0.913 (active)
same,normalized growth,"locus YJL095W, strain BCK1 (second series), hits give low values",0.891 (active)
same,normalized growth,"locus YJL095W, strain BCK1, hits give low values",0.934
same,normalized growth,"locus YJL115W, strain asf1, hits give low values",0.725 (active)
same,normalized growth,"locus YJL129C, strain trk1, hits give low values",0.637 (active)
same,normalized growth,"locus YJL154C, strain vps35, hits give low values",0.898 (active)
same,normalized growth,"locus YJL164C, strain tpk1, hits give low values",0.888 (active)
same,normalized growth,"locus YJL166W, strain qcr8, hits give low values",0.891 (active)
same,normalized growth,"locus YJL187C, strain SWE1, hits give low values",0.872 (active)
same,normalized growth,"locus YJR066W, strain TOR1, hits give low values",0.814 (active)
same,normalized growth,"locus YKL160W, strain elf1, hits give low values",0.887 (active)
same,normalized growth,"locus YKR026C, strain gcn3, hits give low values",0.965
same,normalized growth,"locus YKR091W, strain srl3, hits give low values",0.986
same,normalized growth,"locus YLL001W, strain dnm1, hits give low values",0.923
same,normalized growth,"locus YLL026W, hits give low values",0.934
same,normalized growth,"locus YLL041C, strain sdh2, hits give low values",0.946
same,normalized growth,"locus YLR027C, strain aat2, hits give low values",0.872 (active)
same,normalized growth,"locus YLR113W, strain HOG1, hits give low values",0.958
same,normalized growth,"locus YLR221C, strain rsa3, hits give low values",0.871 (active)
same,normalized growth,"locus YLR258W, strain gsy2, hits give low values",0.922
same,normalized growth,"locus YLR262C, strain YPT6 (second series), hits give low values",0.904
same,normalized growth,"locus YLR320W, strain mms22, hits give low values",0.957
same,normalized growth,"locus YLR342W, strain FKS1, hits give low values",0.943
same,normalized growth,"locus YLR357W, strain rsc2, hits give low values",0.31 (active)
same,normalized growth,"locus YLR370C, strain arc18, hits give low values",0.478 (active)
same,normalized growth,"locus YLR384C, strain iki3, hits give low values",0.692 (active)
same,normalized growth,"locus YML120C, strain ndi1, hits give low values",0.888 (active)
same,normalized growth,"locus YMR058W, strain fet3, hits give low values",0.885 (active)
same,normalized growth,"locus YMR125W, strain sto1, hits give low values",0.686 (active)
same,normalized growth,"locus YMR129W, hits give low values",0.949
same,normalized growth,"locus YMR205C, strain PFK2, hits give low values",1
same,normalized growth,"locus YMR231W, strain pep5, hits give low values",0.734 (active)
same,normalized growth,"locus YNL071W, strain lat1, hits give low values",0.89 (active)
same,normalized growth,"locus YNL183C, strain NPR1, hits give low values",0.881
same,normalized growth,"locus YNL209W, strain ssb2, hits give low values",0.796 (active)
same,normalized growth,"locus YNL248C, strain rpa49, hits give low values",0.73 (active)
same,normalized growth,"locus YNL322C, strain KRE1 (second series), hits give low values",0.942
same,normalized growth,"locus YNR049C, strain mso1, hits give low values",0.94
same,normalized growth,"locus YOR001W, strain rrp6, hits give low values",0.793 (active)
same,normalized growth,"locus YOR070C, strain gyp1, hits give low values",0.962
same,normalized growth,"locus YOR080W, strain dia2, hits give low values",0.776 (active)
same,normalized growth,"locus YOR083W, strain WHI5, hits give low values",0.923
same,normalized growth,"locus YOR106W, strain vam3, hits give low values",0.699 (active)
same,normalized growth,"locus YOR231W, strain MKK1, hits give low values",0.87
same,normalized growth,"locus YOR265W, strain rbl2, hits give low values",0.966
same,normalized growth,"locus YOR270C, strain vph1, hits give low values",0.781
same,normalized growth,"locus YOR290C, strain snf2, hits give low values",0.875
same,normalized growth,"locus YPL051W, strain arl3, hits give low values",0.869 (active)
same,normalized growth,"locus YPL078C, strain atp4, hits give low values",0.826 (active)
same,normalized growth,"locus YPL106C, strain sse1, hits give low values",0.356 (active)
same,normalized growth,"locus YPL240C, strain hsp82, hits give low values",0.924 (active)
same,normalized growth,"locus YPL256C, strain CLN2, hits give low values",0.901
